In PubChem BioAssay (EPA / NIEHS):
Activity calls are given as the source filed them. How the source made its calls: active means hit-call score of the fitted dose curve at least 0.9, where 1 is the maximum; inactive means score below 0.9.

Tests used:
[1] = BSK_hDFCGF_SRB: Viability Assessment in the BioMAP Diversity Plus: hDFCGF Assay (AID 2283061); conditions: primary human foreskin fibroblasts;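 further: cells exposed to compound for 24 h before the read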
How it was run: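 SRB-based viability read on primary human skin fibroblasts at 24 h: TCA fixation, 0.1% dye, 560 nm. Gain or loss of signal is fitted against the DMSO negative control.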

[2] = read-out: TIMP metallopeptidase inhibitor 1 (TIMP1), TIMP1 (gene 7076); test: BSK_hDFCGF_TIMP1: BioMAP Diversity Plus: hDFCGF Assay for TIMP metallopeptidase inhibitor 1 (TIMP1) Biomarker Activity (AID 2283062); conditions: primary human foreskin fibroblasts; actives raise or lower the signal
How it was run: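 Bidirectional curve fitting against DMSO baseline yielded this endpoint, based on ELISA detection of TIMP-1 in primary human foreskin fibroblasts exposed to compound for 24 h.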

[3] = read-out: Monokine induced gamma interferon (MIG), CXCL9 (gene 4283); test: BSK_hDFCGF_MIG: BioMAP Diversity Plus: hDFCGF Assay for Monokine induced gamma interferon (MIG) Biomarker Activity (AID 2283063); conditions: primary human foreskin fibroblasts; actives raise or lower the signal
How it was run: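 Endpoint derived by bidirectional fitting relative to DMSO; MIG quantified via ELISA in primary human foreskin fibroblasts harvested 24 h after dosing.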

[4] = read-out: Matrix Metallopeptidase 1 (MMP1), MMP1 (gene 4312); test: BSK_hDFCGF_MMP1: BioMAP Diversity Plus: hDFCGF Assay for Matrix Metallopeptidase 1 (MMP1) Biomarker Activity (AID 2283064); conditions: primary human foreskin fibroblasts; actives raise or lower the signal
How it was run: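 Primary human foreskin fibroblasts exposed to chemicals for 24 h; MMP1 measured by ELISA. Cytotoxicity tracked by SRB staining in parallel cultures; bidirectional fit relative to DMSO.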

[5] = read-out: Vascular cell adhesion molecule 1 (VCAM1), VCAM1 (gene 7412); test: BSK_hDFCGF_VCAM1: BioMAP Diversity Plus: hDFCGF Assay for Vascular cell adhesion molecule 1 (VCAM1) Biomarker Activity (AID 2283065); conditions: primary human foreskin fibroblasts; actives raise or lower the signal;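 on AC50: VCAM-1 protein level quantified by ELISA after 24 h chemical exposure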
How it was run: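 Measured after 24 h chemical treatment of primary human skin fibroblasts, VCAM-1 was detected by ELISA and concentration-response analysed in both directions versus DMSO vehicle.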

[6] = read-out: Plasminogen activator inhibitor-1 (PAI1), SERPINE1 (gene 5054); test: BSK_hDFCGF_PAI1: BioMAP Diversity Plus: hDFCGF Assay for Plasminogen activator inhibitor-1 (PAI1) Biomarker Activity (AID 2283066); conditions: primary human foreskin fibroblasts; actives raise or lower the signal
How it was run: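 Human foreskin fibroblast primary cells, 24 h chemical exposure; PAI-1 measured by ELISA. Bidirectional fitting relative to DMSO; parallel cultures stained with SRB for total protein to flag overt cytotoxicity.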

[7] = read-out: Intercellular Adhesion Molecule 1 (ICAM1), ICAM1 (gene 3383); test: BSK_KF3CT_ICAM1: BioMAP Diversity Plus: KF3CT Assay for Intercellular Adhesion Molecule 1 (ICAM1) Biomarker Activity (AID 2283067); conditions: primary human keratinocytes with fibroblasts; actives raise or lower the signal
How it was run: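 Bidirectional curve fitting against a DMSO baseline was applied to ICAM-1 ELISA signal from primary human skin co-cultures harvested 24 h after treatment, with SRB staining of parallel wells for overt cytotoxicity.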

[8] = read-out: Interferon-gamma inducible Protein 10 (IP10), CXCL10 (gene 3627); test: BSK_KF3CT_IP10: BioMAP Diversity Plus: KF3CT Assay for Interferon-gamma inducible Protein 10 (IP10) Biomarker Activity (AID 2283068); conditions: primary human keratinocytes with fibroblasts; actives raise or lower the signal
How it was run: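 ELISA read-out of IP-10 after 24 h chemical dosing of human skin primary co-culture (keratinocytes, foreskin fibroblasts). Gain or loss of signal relative to DMSO, bidirectional curve fit.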

[9] = BSK_KF3CT_SRB: Viability Assessment in the BioMAP Diversity Plus: KF3CT Assay (AID 2283069); conditions: primary human keratinocytes with fibroblasts;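 further: total protein by sulforhodamine B staining as a cytotoxicity measure; read 24 h after compound addition; fitted for both signal gain and loss against DMSO baseline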
How it was run: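 Human keratinocyte and foreskin fibroblast co-culture exposed to chemical for 24 h. Total protein measured in parallel cultures by 0.1% sulforhodamine B staining after 10% TCA fixation, read at 560 nm; bidirectional fit relative to DMSO.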

[10] = read-out: Interleukin-1 alpha (IL1a), IL1A (gene 3552); test: BSK_KF3CT_IL1a: BioMAP Diversity Plus: KF3CT Assay for Interleukin-1 alpha (IL1a) Biomarker Activity (AID 2283070); conditions: primary human keratinocytes with fibroblasts; actives raise or lower the signal
How it was run: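 Primary human keratinocyte plus foreskin fibroblast co-culture, dosed and measured at 24 h in 96-well plates. IL-1a level quantified by ELISA; bidirectional fit relative to DMSO.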

Measured: AC50

ClC1=C(Cl)C2(Cl)C3C(Cl)C=CC3C1(Cl)C2(Cl)Cl (stereo not given)
active: [1] 11.2 µM | [2] 9.82 µM | [3] 10.6 µM | [4] 13.4 µM | [5] 8.26 µM | [6] 9.78 µM | [7] 30.2 µM | [8] 15.3 µM | [9] 28.6 µM | [10] 27.3 µM

CNC(=O)Oc1cccc2c1OC(C)(C)C2
inactive: all assays above

COc1cc(C=O)cc2c1[C@H](COC(N)=O)[C@]1(OC(C)=O)ON2C[C@H]2[C@@H]1N2C(C)=O
active: [1] 2.45 µM | [2] 1.48 µM | [3] 1.25 µM | [4] 0.565 µM | [5] 1 µM | [6] 0.144 µM | [7] 11.6 µM | [8] 13 µM | [9] 3.36 µM | [10] 20 µM

CCCCOC(=O)c1ccccc1C(=O)OCc1ccccc1
active: [5] 20 µM
inactive: all other assays above

CCN(CC)N=O
inactive: all assays above

[Cl-].[Cl-].[Hg+2]
active: [1] 12.1 µM | [2] 13.5 µM | [3] 8.14 µM | [4] 11.8 µM | [5] 7.96 µM | [6] 12.2 µM | [7] 20.8 µM | [8] 12.8 µM | [9] 13.2 µM | [10] 30.4 µM

ClCCOCCCl
inactive: all assays above

C[N+](C)(C)CC1CO1 (stereo not given)
inactive: all assays above

Cn1cc(-c2ccccc2)c(=O)c(-c2cccc(C(F)(F)F)c2)c1
inactive: all assays above

c1ccc(C2CO2)cc1 (stereo not given)
inactive: all assays above

[O-][Cl+]O
inactive: all assays above

Clc1ccc(Cl)c(Cl)c1
inactive: all assays above

Brc1ccc(Oc2ccccc2)cc1
inactive: all assays above

O=C1CCCO1
inactive: all assays above

Oc1ccccc1Cl
inactive: all assays above

O=C(O)C1C2CCC(O2)C1C(=O)O (stereo not given)
active: [5] 18.6 µM | [6] 6.83 µM
inactive: all other assays above

CCC12COCN1COC2
inactive: all assays above

Cc1ccc(N)c(N)c1
active: [3] 3.65 µM
not listed: [8]
inactive: all other assays above

CCN(CC)CCO
inactive: all assays above

C1=Cc2cccc3cccc1c23
inactive: all assays above

COC(=O)c1ccccc1N
inactive: all assays above

CN(C)[C@@H]1C(=O)C(C(N)=O)=C(O)[C@@]2(O)C(=O)C3=C(O)c4c(O)cccc4[C@@](C)(O)[C@H]3C[C@@H]12
inactive: all assays above

C=CCc1ccc2c(c1)OCO2
inactive: all assays above

Cc1cccc(N)c1N
active: [7] 9.01 µM
inactive: all other assays above

Cc1cc(N=Nc2ccccc2C)ccc1N
inactive: [2] | [4]
active: [1] 34.5 µM | [3] 33.4 µM | [5] 23.5 µM | [6] 32.1 µM | [7] 31.8 µM | [8] 33.7 µM | [9] 29.9 µM | [10] 37.9 µM

CCOC(=O)[C@]1(c2ccccc2)Oc2ccccc2[C@@H]1N
active: [1] 26.9 µM | [2] 30.2 µM | [5] 36.6 µM | [6] 33.6 µM
not listed: [3]
inactive: all other assays above

CN(C)c1ccccc1
inactive: all assays above

Clc1ccc(C(c2ccc(Cl)cc2)C(Cl)Cl)cc1
active: [1] 9.91 µM | [2] 11.2 µM | [3] 11.8 µM | [4] 10.8 µM | [5] 9.19 µM | [6] 7.29 µM | [7] 15.5 µM | [8] 13.9 µM | [9] 12.8 µM | [10] 13.8 µM

CCOc1cccc(C2(N3CCN(c4ccccc4)CC3)CCC(C)CC2)c1 (stereo not given)
inactive: all assays above

Nc1ccc(Cl)cc1N
active: [5] 9.2 µM
inactive: all other assays above

Cc1ccc(N=C=O)cc1N=C=O
inactive: all assays above

Clc1ccc(C(c2ccc(Cl)cc2)C(Cl)(Cl)Cl)cc1
active: [1] 10.6 µM | [2] 13 µM | [3] 15.8 µM | [4] 14.8 µM | [5] 9.94 µM | [6] 8.38 µM | [7] 27.7 µM | [8] 16.3 µM | [9] 18.7 µM | [10] 25.1 µM

O=[N+]([O-])c1ccc(Oc2ccc(Cl)cc2Cl)cc1
active: [4] 10.2 µM | [5] 13.5 µM
inactive: all other assays above

CO[C@@H]1[C@H](OC(=O)NC(=O)CCl)CC[C@]2(CO2)[C@H]1[C@@]1(C)O[C@@H]1CC=C(C)C
active: [1] 9.25 µM | [2] 5.82 µM | [3] 8.35 µM | [4] 11.6 µM | [5] 4.58 µM | [8] 8.27 µM | [10] 7.91 µM
inactive: [6] | [7] | [9]

Nc1ccc(Cc2ccc(N)cc2)cc1
inactive: all assays above

c1ccc(N=Nc2ccccc2)cc1
inactive: all assays above

c1ccc2c(c1)oc1ccccc12
not listed: [2]
inactive: all other assays above

CCCCCCCCn1sccc1=O
active: [1] 1.73 µM | [2] 2.09 µM | [3] 0.949 µM | [4] 1.43 µM | [5] 1.09 µM | [6] 1.4 µM | [7] 9.79 µM | [8] 8.03 µM | [9] 6.74 µM | [10] 9.05 µM

ClC1=C(Cl)[C@]2(Cl)[C@H]3[C@H]([C@@H]4C=C[C@H]3C4)[C@@]1(Cl)C2(Cl)Cl
active: [1] 10.3 µM | [3] 16.4 µM | [4] 29.9 µM | [5] 10.1 µM | [6] 10.7 µM | [7] 15.5 µM | [8] 14.5 µM | [9] 30.6 µM

c1ccc(NNc2ccccc2)cc1
inactive: all assays above

CCC[CH2][Sn]([Cl])([CH2]CCC)[CH2]CCC
active: [1] 0.148 µM | [2] 0.148 µM | [3] 0.369 µM | [4] 0.271 µM | [5] 0.148 µM | [6] 0.296 µM | [7] 0.148 µM | [8] 0.342 µM | [9] 0.422 µM | [10] 0.294 µM

CCCCCCCCOC(=O)c1ccc(C(=O)OCCCCCCCC)c(C(=O)OCCCCCCCC)c1
inactive: all assays above
